CTSL1 counter – blocks F. hepatica cathepsin L1 in PFM18AAP counter-screen | recombinant F. hepatica cathepsin L1, Z-Leu-Arg-MCA fluorescence | inhibition, % at 5.96 µM | hit rate 0.49% among 300,000;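 active means inhibition above the mean of all tested compounds plus 3 SD, set per screening campaign, cut at about 17% in these data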;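 further: 0% = plate median of test compound wells and 100% = 1 µM Z-Phe-Ala-diazomethylketone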
M18AAP inhibitor – blocks P. falciparum M18 aspartyl aminopeptidase; recombinant PfM18AAP, H-Glu-NHMec fluorogenic cleavage; inhibition, % at 7.35 µM; hit rate 1.2% among 290,000; AID 1822;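 active means inhibition above the campaign mean inhibition over all tested compounds plus 3 SD, cut at about 28% in these data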;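 further: 0% = plate median of test compound wells and 100% = 2 mM ZnCl2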
Rin1-Abl PPI inh – human Rin1-Abl interaction inhibition. TR-FRET Rin1/Abl binding, biochemical. inhibition, % at 7.35 µM. hit rate 0.4% among 360,000; in the data active means inhibition above about 5%, passing the limit was not always enough
Calb FLC – affects C. albicans growth with fluconazole; C. albicans CaCi-2 (fluconazole-resistant clinical isolate) + fluconazole, Alamar Blue growth, 48 h; growth inhibition, % (no concentration beside the values); hit rate 0.57% among 300,000;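 active means growth inhibition above about 58% in most replicates, limit read from the data, passing the limit was not always enough; inconclusive means exactly half the replicates above a set limit; inactive means most replicates below a set limit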;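 further: all wells also contain fluconazole at 8 µg/ml as a sub-toxic cotreatment; 0% = median of DMSO wells and 100% = median of geldanamycin control wells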
Starred values were filed as active, the others as inactive; ? = inconclusive; nt = no result shown. Compounds with a hit are over-represented: about 2.1% of the library has one in this group of screens.

SMILES | CTSL1 counter | M18AAP inhibitor | Rin1-Abl PPI inh | Calb FLC
Cn1nccc1C(=O)Nc1sc2c(c1C(N)=O)CCCC2 | 10 | 2 | -2 | 44
COc1cc(OC)cc(C(=O)NC2CCN(Cc3nnnn3Cc3ccc(F)cc3)CC2)c1 | -1 | 4 | -1 | 116*
Cc1ccc(-n2c(-c3ccccc3)c[n+]3c2CCc2ccccc2-3)c(C)c1 | -8 | 2 | 3 | 102*
CNC(=S)/N=C(\Nc1ccc(C)cc1)c1ccccc1 | -2 | 30* | 0 | -2
COCc1c(C(=O)OCc2nc(N)nc(Nc3ccccc3C)n2)oc2ccccc12 | 17* | 0 | 2 | 2
CCCCCC(=O)NC(Cc1ccc(OC)c([N+](=O)[O-])c1)C(=O)O (centres undefined) | 2 | -7 | 2 | 4
CSCCC1NC(=O)C(C(C)=Nc2ccccc2)=C1O (centres undefined) | nt | nt | 0 | nt
COc1cc(/C=N/N=C/c2cc(OC)c(O)c(OC)c2)cc(OC)c1O | 2 | 30* | -1 | 21
O=c1[nH]c2cc3c(cc2cc1CN(Cc1cccs1)Cc1nnnn1Cc1ccco1)OCCO3 | 1 | 31* | 8 | 0
CC1(CCc2ccccc2)NC(=O)N(CC(=O)Nc2ccc3c(c2)OCCO3)C1=O (centres undefined) | -4 | 9 | 1 | 110*
COc1ccc2nc(Cl)c(C=O)c(N3CCOCC3)c2c1 | nt | nt | 0 | nt
CCCCC1S/C(=N/N=C/c2ccco2)NC1=O (centres undefined) | 3 | 7 | -2 | 100*
CCCCCCSc1nnc2[nH]c(=O)cc(N)n12 | -1 | -2 | 3 | 94*
CCOC(=O)C(C)Sc1cnccn1 (centres undefined) | 0 | -4 | 1 | -12
O=S(=O)(Nc1ccc(O)c(NS(=O)(=O)c2ccccc2)c1)c1ccccc1 | 1 | 68* | 1 | -1
CCOc1ccccc1NS(=O)(=O)c1cn(C)c(=O)n(C)c1=O | 5 | 1 | nt | 1
CCN(CC)S(=O)(=O)c1ccc(N/N=C/c2ccc(O)cc2O)nc1 | 2 | 37* | -3 | 91*
Cc1ccc(NC(=O)CN2C(=O)S/C(=C\c3ccccn3)C2=O)cc1 | 1 | -3 | -1 | 2
CCN(CC(=O)NC(C)(C)C)C(=O)COc1c(Cl)cc(Cl)c2ccc(C)nc12 | 6 | -4 | 1 | 2
N#C/C(=C/c1cccc(O)c1)C(=O)NCc1ccc(Cl)cc1 | 0 | 16 | 3 | 4
COc1cc(/C=C2\SC(=Nc3ccccc3)NC2=O)cc(Cl)c1O | 6 | 13 | 0 | 69
Cc1ccc2c(c1)N=C(c1ccc(Cl)cc1)CO2 | 2 | 29* | -1 | -12
O=C(COC(=O)C1CSC2(c3ccc(F)cc3)CCC(=O)N12)NC(=O)NC1CCCC1 (centres undefined) | -8 | 5 | 0 | -5
CC(C)(CCC(=S)N1CCOCC1)C1CCCCC1 | -3 | 30* | 1 | -5
CCCS(=O)(=O)NC(=O)C1(C)CCN(C(=O)c2c(F)ccc(C)c2F)C1 (centres undefined) | nt | nt | 2 | nt
SMILES | CTSL1 counter | M18AAP inhibitor | Rin1-Abl PPI inh | Calb FLC
CC(C)n1c(=O)c2ccccc2n1Cc1cn(Cc2ccccc2)nn1 | nt | nt | -2 | nt
C=CCc1cccc(/C=N/n2cnnc2)c1O | 0 | 30* | -2 | -3
COc1cccc(/C=N/n2c(COc3ccccc3)n[nH]c2=S)c1OC | 3 | 32* | 1 | 7
O=C(CN1c2cccc3cccc(c23)S1(=O)=O)Nc1c(F)c(F)c(F)c(F)c1F | nt | nt | 3 | nt
COc1cc2oc(-c3ccc(O)cc3)cc(=O)c2c(OC)c1O | nt | 33* | 4 | 42
Cc1ccc(-c2nnn(CC(=O)N(CCN3CCOCC3)C(C(=O)NC3CCCC3)c3ccncc3)n2)o1 (centres undefined) | -3 | 2 | -1 | 1
O=C(Nc1nc(=O)c2ccccc2s1)c1ccc(Cl)cc1 | 3 | 30* | 3 | ?
N#Cc1nc(N2CCCC2)nc(N2CCCC2)n1 | 56* | -12 | -1 | -7
Cc1ccc(-c2nnc(NC(=O)c3ccco3)o2)c(C)c1 | 3 | nt | 1 | ?
CCCn1nnc(NC(=O)c2ccc3c(c2)OCO3)n1 | -2 | -3 | 0 | 4
C/C(=N\NC(=O)c1cc(-c2cccs2)nc2ccccc12)c1ccccn1 | 4 | 0 | -3 | 95*
CN(Cc1ccccc1)S(=O)(=O)c1ccc(C(=O)Nc2nnc(C3CC3)o2)cc1 | -2 | -1 | -1 | 85*
CC(=O)Nc1ccc(S(=O)(=O)NCCC(=O)N2CCC(Cc3ccccc3)CC2)cc1 | nt | nt | 3 | nt
CN(CCCNC(=O)CCCOc1cc(=O)n(C)c2ccccc12)Cc1ccccc1 | -2 | 4 | -2 | 116*
COc1cc(C(=O)N2CCN(c3ccccc3Cl)CC2)ccc1OCC(=O)N1CCOCC1 | nt | nt | 1 | nt
c1csc(CNc2ncnc3sccc23)c1 | 2 | 2 | -3 | 85*
CC(C(=O)N1CCOCC1)c1ccc([N+](=O)[O-])cc1 (centres undefined) | 0 | -2 | 2 | -26
N/C(=N\OC(=O)N1c2ccccc2Sc2ccccc21)c1ccccc1 | -2 | 3 | 0 | 94*
Cn1cc(Br)c(C(=O)Nc2nccs2)n1 | -2 | 2 | 2 | 5
COC(=O)c1cc(OC)cc(O)c1C(=O)c1c(O)cc(C)cc1O | 52* | nt | 0 | -5
COc1ccc(C(=O)NNC(=S)NC(=O)c2cccc([N+](=O)[O-])c2)cc1 | 0 | nt | -1 | 81*
O=c1c2ccccc2[nH]c(=S)n1CCCN1CCN(c2ccccc2F)CC1 | 4 | 7 | -2 | 3
CCOc1cc(C(c2c(C)[nH][nH]c2=O)c2c(C)[nH][nH]c2=O)cc(Cl)c1O | 0 | 32* | 2 | 13
CC(=O)N1CCn2c3c(c4cc(C)ccc42)CCCC31 (centres undefined) | 3 | -6 | -1 | ?
C[C@]12CC[C@@H]3c4cc(O)c(O)cc4CC[C@H]3[C@@H]1CC[C@@H]2O | 4 | 67* | 4 | nt
SMILES | CTSL1 counter | M18AAP inhibitor | Rin1-Abl PPI inh | Calb FLC
O=C(O)c1ccc(CNC(=O)c2ccccc2NC(=O)c2ccc([N+](=O)[O-])cc2)cc1 | 3 | 4 | 1 | -9
O=C1/C(=C/c2ccccc2)N=C(N2CCOCC2)N1c1cccc(Cl)c1 | 0 | -2 | -2 | 2
Cc1ccc(C(C)C)c(OCc2ccc(C(=O)N/N=C/c3cccc(O)c3O)cc2)c1 | -1 | -8 | -1 | 87*
O=C(CSc1ccccn1)Nc1ccc2c(c1)OCO2 | 2 | 1 | -1 | -2
CCn1nnnc1NC(=O)c1cccc(OC)c1 | -4 | 5 | -1 | -1
COc1ccc(NC(=S)N2CCCN(Cc3cc(C)ccc3C)C2)cc1 | 3 | -3 | -1 | 19
Cc1ccc(-n2c(Cn3c(C)nc4ccccc43)n[nH]c2=S)cc1 | 0 | 33* | 4 | 6
Cn1c(SCC(=O)N2CCc3ccccc3C2)nnc1-c1ccncc1 | -3 | 3 | -2 | 57*
